Compounds with a hit are over-represented: about 3.5% of the library has one in this group of screens.
FBW7 activator = human FBW7 E3 ligase activation, primary screen | normalized activity (activation), % at 26.1 µM | Q969H0 | actives 0.13% (n = 650,000) | AlphaScreen FBW7–phospho-cyclin E peptide binding, activator screen; in the data active means normalized activity above about 1.9%;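 further: purified mutant Fbw7 with reduced substrate affinity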
MITF primary = blocks human microphthalmia-associated transcription factor; O75030; AlphaScreen MITF homodimerization, bead proximity signal; inhibition, % at 2.6 µM; actives 0.91% (n = 650,000); in the data active means inhibition above about 50%;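 further: 0% = vehicle wells with protein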
Target sequence (O75030 whole entry, looked up): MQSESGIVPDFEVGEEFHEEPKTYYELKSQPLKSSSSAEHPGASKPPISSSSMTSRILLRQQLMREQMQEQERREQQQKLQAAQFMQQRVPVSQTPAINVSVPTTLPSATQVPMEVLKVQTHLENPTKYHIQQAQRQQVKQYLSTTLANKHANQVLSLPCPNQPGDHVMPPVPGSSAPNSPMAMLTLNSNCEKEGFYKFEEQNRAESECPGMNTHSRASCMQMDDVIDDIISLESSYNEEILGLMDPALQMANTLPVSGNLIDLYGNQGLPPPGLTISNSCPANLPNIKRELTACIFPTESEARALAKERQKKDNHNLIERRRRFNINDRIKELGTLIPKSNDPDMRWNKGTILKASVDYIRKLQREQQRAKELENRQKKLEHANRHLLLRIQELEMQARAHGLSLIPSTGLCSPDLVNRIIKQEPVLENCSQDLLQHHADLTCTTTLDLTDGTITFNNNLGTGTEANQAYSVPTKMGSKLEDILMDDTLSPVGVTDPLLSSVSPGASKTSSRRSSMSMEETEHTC
GPR151 ag = human GPR151 activation. Q8TDV0. PathHunter beta-arrestin GPR151 cells, luminescence. activation, % at 11.2 µM. actives 1% (n = 650,000). AID 1508602; in the data active means activation above about 4.9%;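 further: 0% = median of compound wells and 100% = cells with positive control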
TEAD-YAP inh = TEAD-YAP interaction inhibition; HEK-TIYL cells, TEAD-Gal4/YAP UAS-luciferase luminescence; inhibition, % at 9.12 µM; actives 1.4% (n = 640,000); in the data active means inhibition above about 32%;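 further: 0% = median of test compound wells and 100% = reference inhibitor wells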
* marks the source's active call; other numbers are inactive results; . = no result given; ! = not confirmed by another sample.

SMILES	FBW7 activator	MITF primary	GPR151 ag	TEAD-YAP inh
CCCCn1c(=O)c2c(nc3n(Cc4ccc(OC)cc4)c(C)cn23)n(C)c1=O	0.6	11.0	0.1	3.3
CCOc1ccc(-n2c(-c3ccc(OC)cc3)c[n+]3c2CCCCC3)cc1	-0.1	-2.7	0.6	85.2*
CCN(C(=O)c1coc(=O)c2ccccc12)c1cccc(Cl)c1	-0.1	6.3	0.0	39.4*
CCCCC[C@@H](O)/C=C/[C@H]1C(=O)C[C@H](O)[C@@H]1C/C=C\CCCC(=O)O	.	-0.1	4.8	.
O=C(Nc1ccc(Br)cn1)c1ccccc1[N+](=O)[O-]	-0.1	0.4	0.4	54.5*
O=C1COc2ccc(C(=O)O)cc2N1	0.0	9.3	-0.5	7.2
COc1ccc(NC(=O)c2sc3ncn(CC(=O)N4CC(C)CC(C)C4)c(=O)c3c2C)cc1Cl (centres undefined)	0.0	7.6	-2.2	10.8
CCCCNC(=O)c1cc(-c2cccc(O)c2)on1	0.1	9.2	0.2	36.3*
CCOc1ccc(/C=C2/NC(=O)N(CC(=O)Nc3cccc(C)c3)C2=O)c(OCC)c1	2.8*	0.8	-0.4	5.0
O=C(Nc1ccc(-c2nc3cccnc3s2)cc1)C1CC1	0.1	9.9	-4.1	74.7*
Oc1ccccc1N1CCN(c2ncnc3sccc23)CC1	-0.1	-0.4	-2.1	56.1*
CCCC(c1nnnn1C(C)C)N1CCN(c2ccccc2F)CC1 (centres undefined)	-0.1	-7.7	-0.4	4.6
CCC(NC(=O)Oc1ccc(-c2ccccc2)cc1)(C(F)(F)F)C(F)(F)F	-0.1	4.7	-0.9	-12.0
COCCn1c(=O)n(CC(=O)N2CCCCC2)c2cccnc21	0.1	-2.5	-1.6	-6.0
O=C(NCCOc1ccccc1)C(=O)NCc1ccco1	0.2	10.3	0.8	48.3*
N#CC1=C(SCC(=O)Nc2ccccc2[N+](=O)[O-])NC(=O)CC1c1ccccc1F (centres undefined)	0.6	27.8	1.1	34.0*
COc1cccc(C2CC(=O)N3C(=C2C#N)SCC3(O)c2ccc(F)cc2)c1 (centres undefined)	-0.1	1.4	0.5	-11.2
CCOC(=O)C1CCN(c2c(NCc3ccc(F)cc3)c(=O)c2=O)CC1	0.1	12.2	-1.7	64.3*
Cc1ccc2c(c1)cc(CN(Cc1ccco1)C(=O)c1ccccc1C)c1nnnn12	0.3	8.1	0.4	6.3
COc1ccc(OC)c(-n2c(C)cc(/C=C3/C(=N)N4C=CSC4=NC3=O)c2C)c1	-0.1	-4.4	0.5	28.5
CCNc1c(C(=O)OCC)cnc2c(F)ccc(C)c12	0.0	-4.2	0.1	-1.2
CCN(CC)S(=O)(=O)c1ccc(N/N=C/c2ccc(O)c(OC)c2)nc1	-0.1	7.5	1.6	-5.8
Cc1ccc(NC(=O)Cn2cc3c(n2)CCCC3)cc1	-0.1	0.0	1.4	-4.5
CCOC(=O)N1CCN(Cc2cc(Cl)c3cccnc3c2O)CC1	-1.2	49.9	-0.2	76.1*
NC(=O)c1ccccc1Nc1cc(NC(=O)Cc2ccc(CN3CCOCC3)cc2)ncc1C(F)(F)F	-0.1	6.0	1.4	98.6*
SMILES	FBW7 activator	MITF primary	GPR151 ag	TEAD-YAP inh
CCN(CC)CCNC(=O)c1cnc(N2CCN(c3ccccc3OC)CC2)c2ccccc12	-0.3	-11.9	-0.1	6.0
Cc1ccc(NC(=O)CCC2=NS(=O)(=O)c3ccccc3N2)cc1	0.0	10.5	-0.3	6.1
COc1ccc(OC)c(NC(=O)C2CCCN2C(=O)Nc2cccc(C)c2)c1 (centres undefined)	-0.2	2.4	-0.7	-1.6
Cc1ccc(C(=O)NCCc2ccccc2)cc1	0.0	-7.2	-6.3	82.2*
COc1ccc(-c2cccc(C(=O)NCCOc3ccccc3)n2)cc1	8.0*	3.4	0.6	16.6
CCOC(=O)C1=C(C)NC2=C(C(=O)c3ccccc32)C1c1ccc(O)c(OC)c1 (centres undefined)	-0.4	11.4	-0.2	-9.0
COc1ccc(C2CC(c3c(O)cc(C)oc3=O)=NCCS2)c(OC)c1 (centres undefined)	-0.1	-2.3	0.0	42.0*
O=C(Nc1ccccc1NC(=O)c1cc2ccccc2o1)c1ccccn1	-0.1	-3.2	0.4	-3.8
C=CCNC(=O)c1c[nH]c2ccc(S(=O)(=O)N(C)c3ccccc3OCC)cc2c1=O	0.4	9.8	0.0	-1.1
COCCNCCCCOc1c(Cl)cc(C)cc1Br	0.0	41.0	-1.0	2.4
CCC(=O)NC(c1ccc(Cl)cc1)c1cc(Cl)c2cccnc2c1O (centres undefined)	0.2	-1.8	-0.7	-2.2
CC(C)(C)C1CCc2c(sc3nc(CCC(=O)N4CCN(c5ccccn5)CC4)[nH]c(=O)c23)C1 (centres undefined)	0.4	-2.9	2.0	77.8*
O=C(CSc1nnnn1-c1ccc(F)cc1F)Nc1ccc2c(c1)OCCO2	-0.1	2.6	-1.2	38.1*
COc1ccc(OC)c(/C=C2\SC(=Nc3ccccc3)NC2=O)c1	0.1	6.3	0.4	7.7
CSc1ccc(C(Nc2ccccn2)c2ccc3cccnc3c2O)cc1 (centres undefined)	-1.0	8.1	0.5	77.9*
COc1ccccc1-n1c(CNC(=O)COc2ccccc2)nnc1SCC(=O)N1N=C(c2cccs2)CC1c1ccc(C)cc1 (centres undefined)	0.4	-0.1	-0.3	41.2*
Nc1cccc(F)c1Nc1ccc2c(cnn2-c2cccc(C(=O)NCCN3CCOCC3)c2)c1	0.0	-13.7	0.0	78.7*
CCOc1ccccc1CN1CCc2nnc(CCNC(=O)C3CCCCC3)n2CC1	-0.1	-8.4	1.3	6.2
Cc1cc(C)c(C(=O)/C=C/c2ccccc2F)c(=O)[nH]1	0.1	-19.7	0.3	66.2*
CC(=O)N1CCCN(C(=O)CC2C(=O)NCCN2Cc2ccc3ccccc3c2)CC1 (centres undefined)	0.2	19.6	-0.9	1.7
CCCNc1nc(-c2ccc(OC)nc2)nc2c1ncn2-c1ccsc1	0.8	6.6	1.2	50.8*
C=COCCNC(=S)Nc1ccc(Br)cc1	0.2	-18.5	-1.0	-4.2
CC(C)OCCCNc1ncnc2ccc(Br)cc12	-0.1	-7.6	1.0	46.5*
OC1CCN(c2cccc(-c3ccnc(Nc4ccc(-n5ccnn5)cc4)n3)c2)CC1	0.0	-2.9	-0.5	36.8*
CCOCCCNC(=O)/C(C#N)=C/c1cc(OC)c(O)c([N+](=O)[O-])c1	0.1	20.4	-1.3	47.6*
SMILES	FBW7 activator	MITF primary	GPR151 ag	TEAD-YAP inh
CN(C)CCCNS(=O)(=O)c1ccc(N)c([N+](=O)[O-])c1	-0.1	8.7	0.7	4.6
O=C(CC1C(=O)NCCN1Cc1ccccn1)NCc1ccc(C(F)(F)F)cc1 (centres undefined)	-0.1	2.5	0.5	4.0
N=C1S/C(=C\c2ccc(-c3cc(Cl)cc(Cl)c3)o2)C(=O)N1c1nccs1	-0.2	3.6	-0.2	3.6
COC(=O)C1Cc2c(ccc3ccccc23)O1 (centres undefined)	-0.1	9.0	-0.1	6.8
CC(=O)NC(c1ccc(Cl)cc1)c1ccc2cccnc2c1O (centres undefined)	-1.7	19.0	1.9	89.8*
O=C(COc1ccc(CO)cc1Cl)Nc1ccccc1	0.7	9.8	-2.7	49.4*

Bioassay records (PubChem)
